Assay outcomes as filed in PubChem.
Keap1 Nrf2 FP = disrupts human Keap1 binding to Nrf2 peptide | Q14145 | 340,000 compounds, 0.15% hits | Keap1 Kelch-Nrf2 peptide fluorescence polarization, 1536-well | AID 504523 | inhibition, % at 9.4 µM; in the data active = inhibition above about 12%;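 note: human Keap1 Kelch domain with fluorescein labeled Nrf2 9mer peptide probe; higher means more block of Keap1 binding to Nrf2 peptide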
Target sequence (Q14145 whole entry, looked up, the tested form may be a part): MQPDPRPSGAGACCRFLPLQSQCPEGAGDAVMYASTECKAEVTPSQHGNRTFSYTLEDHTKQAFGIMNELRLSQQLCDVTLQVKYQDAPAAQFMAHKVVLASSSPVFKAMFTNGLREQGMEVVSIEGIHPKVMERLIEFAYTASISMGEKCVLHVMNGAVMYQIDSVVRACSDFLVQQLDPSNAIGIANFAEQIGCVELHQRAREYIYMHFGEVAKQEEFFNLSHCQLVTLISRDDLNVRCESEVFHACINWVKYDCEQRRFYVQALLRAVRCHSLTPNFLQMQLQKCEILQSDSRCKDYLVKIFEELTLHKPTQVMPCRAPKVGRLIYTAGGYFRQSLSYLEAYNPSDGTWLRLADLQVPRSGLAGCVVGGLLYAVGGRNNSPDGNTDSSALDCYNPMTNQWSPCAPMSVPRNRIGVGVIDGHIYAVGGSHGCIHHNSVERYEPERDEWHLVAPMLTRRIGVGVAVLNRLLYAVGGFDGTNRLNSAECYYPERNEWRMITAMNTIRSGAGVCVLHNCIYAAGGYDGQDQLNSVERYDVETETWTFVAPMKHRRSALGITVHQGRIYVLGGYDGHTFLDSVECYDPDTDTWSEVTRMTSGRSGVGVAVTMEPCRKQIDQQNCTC
LANA DNA inh = KSHV C-LANA DNA binding inhibition. inhibition, % at 9 µM. 340,000 compounds, 0.078% hits. MBP-C-LANA/FAM-LBS DNA binding, fluorescence polarization. AID 504423;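 active = highest replicate inhibition at or above 60% at 9 µM, even if other replicates fall short; inactive = all replicates below 60% inhibition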
RTF Ca sens act = increases calcium sensitivity of human cardiac regulated thin filaments; IANBD-labeled TnC RTF fluorescence at EC20 calcium; 0% EC20 calcium, 100% full calcium; AID 493008; 340,000 compounds, 0.24% hits; activation, % at 7.2 µM;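 active = activation above the mean over all tested compounds plus 3 SD, cut at about 30% in these data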;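 note: rise in fluorescence read as greater calcium sensitivity of cardiac thin filaments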
LANA-H2B inh = blocks KSHV LANA binding to histone H2A/H2B. cell-free LANA-H2A/H2B peptide, fluorescence polarization. 320,000 compounds, 0.6% hits. inhibition, % (concentration not given with the values). Q9QR71; in the data active = inhibition mostly above about 10%, no sharp cut-off; inactive = mostly below about 6.7%
RTF Ca sens inh = cardiac RTF calcium desensitization; P19429+P45379; IANBD-labeled cardiac RTF, Ca2+ fluorescence; inhibition, % at 7.15 µM; 340,000 compounds, 0.12% hits; AID 493244;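 active = inhibition above the mean inhibition of all tested compounds plus 3 SD, cut at about 17% in these data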;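 note: assay run at fixed EC70 calcium of 1.6 mM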
Numbers stand for hits; i = inactive; nt = not tested or not shown; + = active, no number. The list is not random: actives were taken first. Their share in the collection is about 0.99%.

SMILES | Keap1 Nrf2 FP | LANA DNA inh | RTF Ca sens act | LANA-H2B inh | RTF Ca sens inh
COCCC1CCCCN1C(=O)c1cc(COc2ccc(C)nc2)on1 (stereo unspecified) | i | i | i | 45 | i
COc1ccc(C(=O)O)cc1S(=O)(=O)Nc1cccc(C(F)(F)F)c1 | i | i | i | i | i
CCC(C)(C)NC(=O)c1ccc2c(c1)N(CC(=O)OC)C(=O)C(C)(C)O2 | i | i | i | 18 | i
CC(=O)c1ccc(N2CCN(S(=O)(=O)c3cn(C)cn3)CC2)cc1 | i | i | i | 8.8 | i
COc1ccccc1NC(=O)NNC(=O)CN1C(=O)COc2ccccc21 | i | i | i | i | i
COc1cccc(-c2nn(Cc3ccccc3)cc2CO)c1 | i | i | i | i | i
CC(=O)Nc1ccc(NC(=O)CSc2nnc(-c3ccco3)o2)cc1 | i | i | i | 19.5 | i
CC(C)(C)N(Cc1ccccc1)C(=O)COC(=O)c1ccc(Br)o1 | i | i | i | i | i
CN1CCc2c(sc(/N=C/c3c[nH]c4ccccc34)c2C#N)C1 | nt | nt | nt | 38 | nt
COc1ccc(CCN2CC(C(=O)N(C)Cc3ccccc3OC)CCC2=O)cc1 (stereo unspecified) | i | i | i | 12 | i
O=C(Nc1ccc(Cl)cc1)NC1CCCC1Cc1ccco1 (stereo unspecified) | i | i | i | 16.9 | i
C[C@H](CO)N1C[C@H](C)[C@@H](CN(C)Cc2ccc(C(=O)O)cc2)Oc2ccc(NS(C)(=O)=O)cc2C1=O | i | i | i | i | i
O=C1CCC/C(=N/NC(=O)c2ccc(NS(=O)(=O)c3cccs3)cc2)C1 | i | i | i | i | i
CC1C/C(=C/c2cccn2C)C(=O)/C(=C/c2cccn2C)C1 (stereo unspecified) | i | i | 375 | i | i
CCn1ncc(C2=NOC(C(=O)Nc3ccc(C)cc3)C2)c1C (stereo unspecified) | i | i | i | i | i
Cc1c(CCO)c(=O)[nH]n1S(=O)(=O)c1ccc(F)cc1 | i | i | i | 14 | i
CCCOC(=O)NC(CC)COC(=O)Nc1cc(C)ccc1C (stereo unspecified) | i | i | i | 45.6 | i
O=C(NCc1ccco1)C1Cc2cc(Cl)ccc2O1 (stereo unspecified) | i | i | i | i | i
O=S(=O)(O)c1ccc(N=NNc2ccc(Br)cc2)cc1 | i | i | i | i | i
Cc1nc(C(=O)Nc2ccc(F)cc2)nn1-c1ccc([N+](=O)[O-])cc1 | i | i | i | 12.4 | i
O=C1N=C(N2CCOCC2)S/C1=C/c1ccc(-c2ccc(F)cc2)o1 | i | i | i | i | i
Cc1ccc(-c2nnc(SCC(=O)N/N=C/c3ccc(C(=O)O)cc3)n2C2CCCCC2)cc1 | i | i | i | 12.3 | i
CC(C)C(c1nnnn1Cc1ccc(F)cc1)N1CCSCC1 (stereo unspecified) | i | i | i | i | i
CC(C)c1onc(C(=O)N2CCC(C(N)=O)CC2)c1[N+](=O)[O-] | i | i | i | i | i
CCN(CC)c1ccc2c(c1)CCCN2 | nt | nt | nt | 20 | nt
SMILES | Keap1 Nrf2 FP | LANA DNA inh | RTF Ca sens act | LANA-H2B inh | RTF Ca sens inh
CCN(CC)c1ccc(/C=C(\C#N)C(N)=S)cc1 | i | i | 200 | i | i
CCCN(CC(=O)Nc1ccccc1OC)C(=O)c1ccc(S(=O)(=O)Nc2ccccc2)cc1 | i | i | i | i | i
CN(CC(=O)Nc1ccc(Cl)cc1)C1=NS(=O)(=O)c2ccccc21 | i | i | i | 27.5 | i
CCOc1ccc(C2C(C#N)=C(N)SC(N)=C2C#N)cc1OC | nt | nt | nt | i | nt
CCc1ccc(NC(=O)CSc2nnc(-c3ccco3)o2)cc1 | i | i | i | i | i
CCOCC(=O)Nc1ccc([N+](=O)[O-])cc1OC | i | i | i | i | i
CCOC(=O)/C=C/C(=O)Nc1ccc(S(=O)(=O)Nc2cc(C)on2)cc1 | i | i | i | i | i
CCc1nnc(NC(=O)[C@@H](NC(=O)c2ccc(C(C)(C)C)cc2)C(C)C)s1 | i | i | i | i | i
N#CC1=C(N)SC(N)=C(C#N)C1CCc1ccccc1 | i | i | 39 | i | i
Cc1ccccc1S(=O)(=O)N1[C@@H](c2ccc(Cl)cc2)C(C(=O)O)=CC[C@H]1c1ccc(Cl)cc1 | i | i | i | 60 | i
O=S(=O)(O)c1cc(O)c2c(O)c(N=Nc3cc(Cl)ccc3O)c(S(=O)(=O)O)cc2c1 | i | i | i | i | 27.2
NC(=O)C1CCN(C(c2ccccc2Cl)c2nnnn2Cc2ccc3c(c2)OCO3)CC1 (stereo unspecified) | i | i | i | 25.9 | i
CC1=CC(=C2C(=O)c3ccccc3C2=O)C=C(C)O1 | i | i | i | i | i
